Reference: PubChem BioAssay (NCI)
The panel holds about 79,000 compounds, 15% with a hit somewhere; the sample as a whole holds those more often. The source made the active and inactive calls. No stated cut-off is given here; in the data, active means growth inhibition above about 70%; inactive means the rest.

How the values were obtained:
[1] = NCI Yeast Anticancer Drug Screen. Data for the wt2 strain (AID 169);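 further: 0% = growth of vehicle-treated yeast cultures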; details: S. cerevisiae wt2 strain growth inhibition, active compounds read high
Method in brief: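 Inhibition of yeast growth was determined after compound treatment, normalised to controls receiving only vehicle.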

[2] = NCI Yeast Anticancer Drug Screen. Data for the mlh1 strain (AID 171);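 further: 0% = growth of vehicle-treated control cultures of the same strain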; details: S. cerevisiae mlh1 strain growth inhibition, active compounds read high
Method in brief: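 Vehicle-normalised growth inhibition of a repair- or checkpoint-altered yeast strain following compound treatment.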

[3] = NCI Yeast Anticancer Drug Screen. Data for the sgs1 strain (AID 173);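 further: 0% = growth of vehicle-only control cultures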; details: S. cerevisiae sgs1 mutant, active compounds read high
Method in brief: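 Screen format: yeast with repair or checkpoint alterations, compound exposure, growth read relative to vehicle.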

[4] = NCI Yeast Anticancer Drug Screen. Data for the mlh1 rad18 strain (AID 175); details: S. cerevisiae mlh1 rad18 strain growth inhibition, active compounds read high
Method in brief: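 Vehicle-treated cultures served as the reference for growth inhibition in a yeast strain carrying DNA damage repair alterations exposed to each compound.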

[5] = NCI Yeast Anticancer Drug Screen. Data for the rad18 strain (AID 177); details: S. cerevisiae rad18 mutant growth inhibition, active compounds read high
Method in brief: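 Test articles were incubated with altered yeast defective in DNA damage repair. Results are given as inhibition of growth versus vehicle.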

[6] = NCI Yeast Anticancer Drug Screen. Data for the rad52 strain (AID 147);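 further: 0% = growth of vehicle-treated control cultures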; details: S. cerevisiae rad52 mutant growth inhibition, active compounds read high
Method in brief: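 Vehicle-treated cultures served as the reference for growth inhibition of compound-exposed yeast bearing a DNA repair mutation.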

[7] = NCI Yeast Anticancer Drug Screen. Data for the wt1 strain (AID 149);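 further: 0% = growth of vehicle-treated wt1 cultures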; details: S. cerevisiae wt1 strain (SPY 50644) growth inhibition, active compounds read high
Method in brief: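 Vehicle-normalised growth inhibition; strain wt1; compound exposure.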

[8] = NCI Yeast Anticancer Drug Screen. Data for the rad50EPP+ strain (AID 151);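 further: 0% = growth of vehicle-treated control cultures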; details: S. cerevisiae rad50 mutant strain, active compounds read high
Method in brief: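 In this screen, rad50EPP+ yeast were exposed to compounds. Growth inhibition was scored against vehicle-treated controls.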

[9] = NCI Yeast Anticancer Drug Screen. Data for the mgt1 strain (AID 153); details: S. cerevisiae mgt1 mutant growth inhibition, active compounds read high
Method in brief: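 mgt1 strain exposed; growth vs vehicle control recorded as inhibition.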

[10] = NCI Yeast Anticancer Drug Screen. Data for the rad50 strain (AID 155);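 further: 0% = growth of vehicle-only cultures of the same strain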; details: S. cerevisiae rad50 strain growth inhibition, active compounds read high
Method in brief: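 A DNA repair-deficient yeast mutant serves as the test organism; compound-induced growth inhibition is calculated against vehicle-treated cells.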

[11] = NCI Yeast Anticancer Drug Screen. Data for the mec2-1 strain (AID 157); details: S. cerevisiae mec2-1 strain, active compounds read high
Method in brief: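 Vehicle-treated cultures served as reference for growth inhibition of compound-exposed mec2-1 yeast.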

[12] = NCI Yeast Anticancer Drug Screen. Data for the rad14 strain (AID 159);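 further: 0% = growth of vehicle-treated control cultures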; details: S. cerevisiae rad14 strain growth inhibition, active compounds read high
Method in brief: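 Vehicle-treated cultures served as the baseline for growth inhibition of a DNA repair-mutant yeast strain exposed to each compound.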

[13] = NCI Yeast Anticancer Drug Screen. Data for the sgs1 mgt1 strain (AID 161);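 further: 0% = growth of cultures given vehicle only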; details: S. cerevisiae sgs1 mgt1 strain, active compounds read high
Method in brief: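 Read-out: growth inhibition vs vehicle controls. Cells: mutant yeast strain deficient in DNA damage repair.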

[14] = NCI Yeast Anticancer Drug Screen. Data for the CLN2oe strain (AID 163);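 further: 0% = growth of vehicle-only control cultures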; details: S. cerevisiae CLN2oe strain, active compounds read high
Method in brief: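 Inhibition relative to vehicle-treated yeast is reported. Cells: strain with genetic alteration in cell-cycle control, grown with compound.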

[15] = NCI Yeast Anticancer Drug Screen. Data for the cln2 rad14 strain (AID 165);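 further: 0% = growth equal to vehicle treated cultures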; details: S. cerevisiae cln2 rad14 strain, active compounds read high
Method in brief: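 Each compound was tested on cln2 rad14 yeast. Inhibition of growth was calculated against vehicle-exposed controls.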

[16] = NCI Yeast Anticancer Drug Screen. Data for the bub3 strain (AID 167); details: S. cerevisiae bub3 mutant strain, active compounds read high
Method in brief: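 Inhibition values come from growth of compound-treated mutant yeast normalised to vehicle-treated controls.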

[17] = at 5.0 µM (retest, dose inferred, filed as 0.5)
[18] = at 50.0 µM (retest, dose inferred, filed as 5.0)

Measured: growth inhibition

COC(=O)C(=O)c1c(-c2ccc(Cl)c(Cl)c2)[nH]c2[nH]n(-c3ccccc3)c(=O)c2c1=O
active: [4]; [18] 80% | [4]; at 50.0 µM 94.5% | [5]; at 100.0 µM 77%
inactive: [1]; at 1.2 µM 0% | [1]; at 3.7 µM 5% | [1]; at 11.0 µM 44% | [1]; at 33.0 µM 57% | [1]; at 100.0 µM 56% | [2]; at 1.2 µM -2% | [2]; at 3.7 µM -3% | [2]; at 11.0 µM 36% | [2]; at 33.0 µM 57% | [2]; at 100.0 µM 57% | [3]; at 1.2 µM -1% | [3]; at 3.7 µM -1% | [3]; at 11.0 µM 60% | [3]; at 33.0 µM 61% | [3]; at 100.0 µM 65% | [4]; [17] -7% | [5]; at 1.2 µM -3% | [5]; at 3.7 µM -2% | [5]; at 11.0 µM 3% | [5]; at 33.0 µM 49%

CC(C)(Br)C(=O)/C=C/c1ccccc1
inactive: [6]; at 1.2 µM 8% | [6]; at 3.7 µM 21% | [6]; at 11.0 µM 47% | [7]; at 1.2 µM 3% | [7]; at 3.7 µM 9% | [7]; at 11.0 µM 9% | [7]; at 33.0 µM 10% | [7]; at 100.0 µM 17% | [8]; at 1.2 µM 21% | [8]; at 3.7 µM 51% | [9]; at 1.2 µM -2% | [9]; at 3.7 µM -1% | [9]; at 11.0 µM 4% | [9]; at 33.0 µM 7% | [9]; at 100.0 µM 15% | [10]; at 1.2 µM 6% | [10]; at 3.7 µM 11% | [10]; [17] 15% | [10]; at 11.0 µM 26% | [10]; at 33.0 µM 34% | [10]; at 100.0 µM 60% | [11]; at 1.2 µM 5% | [11]; at 3.7 µM 7% | [11]; [17] -14% | [11]; at 11.0 µM 17% | [11]; at 33.0 µM 28% | [11]; at 100.0 µM 48% | [12]; at 1.2 µM 6% | [12]; at 3.7 µM 14% | [12]; at 11.0 µM 27% | [12]; at 33.0 µM 59% | [13]; [17] 68% | [14]; at 1.2 µM -4% | [14]; at 3.7 µM -3% | [14]; at 11.0 µM -5% | [14]; at 33.0 µM 4% | [14]; at 100.0 µM 19% | [15]; [17] 3% | [16]; at 1.2 µM -3% | [16]; at 3.7 µM -7% | [16]; [17] -16% | [16]; at 11.0 µM -7% | [16]; at 33.0 µM -2% | [16]; [18] 63% | [16]; at 50.0 µM 22.1% | [16]; at 100.0 µM 7% | [1]; at 1.2 µM 0% | [1]; at 3.7 µM 3% | [1]; at 11.0 µM 6% | [1]; at 33.0 µM 10% | [1]; at 100.0 µM 18% | [2]; at 1.2 µM 0% | [2]; at 3.7 µM 4% | [2]; at 11.0 µM 10% | [2]; at 33.0 µM 15% | [2]; at 100.0 µM 27% | [3]; at 1.2 µM 24% | [3]; at 3.7 µM 50% | [3]; at 11.0 µM 66%
active: [6]; at 33.0 µM 73% | [6]; at 100.0 µM 91% | [8]; at 11.0 µM 76% | [8]; at 33.0 µM 88% | [8]; at 100.0 µM 95% | [10]; [18] 93% | [10]; at 50.0 µM 88.3% | [11]; [18] 89% | [11]; at 50.0 µM 95.7% | [12]; at 100.0 µM 97% | [13]; [18] 92% | [13]; at 50.0 µM 91.3% | [15]; [18] 87% | [15]; at 50.0 µM 97.2% | [3]; at 33.0 µM 70% | [3]; at 100.0 µM 80% | [4]; [17] 74% | [4]; [18] 95% | [4]; at 50.0 µM 71.9% | [5]; at 1.2 µM 94% | [5]; at 3.7 µM 95% | [5]; at 11.0 µM 96% | [5]; at 33.0 µM 96% | [5]; at 100.0 µM 97%
